Laboratory results: PubChem BioAssay (NCI)
Compounds without any hit were thinned out: in the full panel of roughly 83,000, 20% have a hit.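 Growth was measured after 48 h exposure to one concentration of compound in 96-well plates. Values under 10 count as active.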 The source made the active and inactive calls.

What was measured:
Assay in all cases: NCI-60 one-dose screen, 48 h (100 = growth as untreated, 0 = no growth, -100 = all killed)
Conditions in all cases: 10 µM unless noted
NCI-H23 lung = test system: NCI-H23 lung
NCI-H226 lung = test system: NCI-H226 lung
NCI-H322M lung = test system: NCI-H322M lung
HOP-62 NSCLC = test system: HOP-62 NSCLC
NCI-H460 lung = test system: NCI-H460 lung
HOP-92 NSCLC = test system: HOP-92 NSCLC
NCI-H522 lung = test system: NCI-H522 lung
A549/ATCC NSCLC = test system: A549/ATCC NSCLC
786-0 renal = test system: 786-0 renal
COLO 205 colon = test system: COLO 205 colon

Measured: growth

CC(C)(C)n1cc(-c2ccnc(NCCNS(=O)(=O)c3ccc(C(F)(F)F)cc3)c2)c(-c2ccccc2)n1
inactive: NCI-H23 lung 83% | NCI-H226 lung 89.4% | NCI-H322M lung 99.5% | HOP-62 NSCLC 97.8% | NCI-H460 lung 93.8% | NCI-H522 lung 85.9% | A549/ATCC NSCLC 78.2% | 786-0 renal 80.5% | COLO 205 colon 87.3%
active: HOP-92 NSCLC 3.62%

O=C(O)c1nn(-c2ccc(Cl)cc2)nc1N1CCCC1
inactive: NCI-H23 lung 91% | NCI-H226 lung 90.8% | NCI-H322M lung 97.7% | HOP-62 NSCLC 97.5% | NCI-H460 lung 101% | HOP-92 NSCLC 77.1% | NCI-H522 lung 89.3% | A549/ATCC NSCLC 101% | 786-0 renal 100% | COLO 205 colon 111%

Nc1ncc(-c2ccc3ncnc(N4CCc5cc(F)c(Cl)cc54)c3c2)cn1
inactive: NCI-H23 lung 58.8% | NCI-H226 lung 33.6% | NCI-H322M lung 25.1% | HOP-62 NSCLC 28.7% | NCI-H460 lung 38.8% | HOP-92 NSCLC 11.5% | NCI-H522 lung 44.1% | A549/ATCC NSCLC 28.5% | 786-0 renal 26% | COLO 205 colon 51.5%

Oc1cccc2c1NCCC2
active: NCI-H460 lung 5.35% | HOP-92 NSCLC -16.6% | NCI-H522 lung -2.3%
inactive: NCI-H23 lung 13.6% | NCI-H226 lung 32.8% | NCI-H322M lung 38.3% | HOP-62 NSCLC 25.1% | A549/ATCC NSCLC 12.9% | 786-0 renal 26.6% | COLO 205 colon 38.6%

COC(=O)c1c(C)nc(C)c2c1C(=O)C(Br)=C(NCCCCO)C2=O
inactive: NCI-H23 lung 51.1% | NCI-H226 lung 96.7% | NCI-H322M lung 75.5% | HOP-62 NSCLC 114% | NCI-H460 lung 40% | HOP-92 NSCLC 140% | NCI-H522 lung 71.1% | A549/ATCC NSCLC 75.1% | 786-0 renal 89.2% | COLO 205 colon 17%

CNC(=O)c1cc(Oc2ccc3nc(NC(=O)NC(C)C)sc3c2)ccn1
inactive: NCI-H23 lung 87.5% | NCI-H226 lung 79.2% | NCI-H322M lung 95.2% | HOP-62 NSCLC 75.6% | NCI-H460 lung 86.8% | HOP-92 NSCLC 63.3% | NCI-H522 lung 59.3% | A549/ATCC NSCLC 64.3% | 786-0 renal 80.3% | COLO 205 colon 78.8%

Cn1ccnc1C(=O)/C=C/c1ccc(CC(=O)Nc2cc(F)c(F)c(F)c2)cc1
inactive: NCI-H226 lung 58.1% | NCI-H322M lung 21.1% | HOP-62 NSCLC 11.8% | HOP-92 NSCLC 69.4% | NCI-H522 lung 12.3% | A549/ATCC NSCLC 28.6% | COLO 205 colon 24%
active: NCI-H23 lung 8.11% | NCI-H460 lung 5.19% | 786-0 renal 6.02%

CCCCN(CCC#N)C(N)=O
inactive: NCI-H23 lung 115% | NCI-H226 lung 103% | NCI-H322M lung 107% | HOP-62 NSCLC 105% | NCI-H460 lung 108% | HOP-92 NSCLC 97.2% | NCI-H522 lung 105% | A549/ATCC NSCLC 109% | 786-0 renal 92% | COLO 205 colon 120%

Cc1ccc2c(n1)C[C@H](C(C)(C)O)CC[C@H]2C
inactive: NCI-H23 lung 103% | NCI-H226 lung 100% | NCI-H322M lung 98.5% | HOP-62 NSCLC 101% | NCI-H460 lung 108% | HOP-92 NSCLC 97.7% | NCI-H522 lung 94.3% | A549/ATCC NSCLC 94.4% | 786-0 renal 97.9% | COLO 205 colon 111%

C#Cc1ccc(NC(=O)Cc2ccc(/C=C/C(=O)c3nccn3C)cc2)cc1
inactive: NCI-H23 lung 40.4% | NCI-H226 lung 90.6% | NCI-H322M lung 57.6% | HOP-62 NSCLC 48.3% | NCI-H460 lung 22.6% | HOP-92 NSCLC 96.5% | NCI-H522 lung 68.1% | A549/ATCC NSCLC 74.6% | 786-0 renal 30% | COLO 205 colon 66%

COc1ccc(C2CC(=O)Oc3c(OC)c4c(c(OC)c32)OCO4)cc1 (stereo not given)
inactive: NCI-H23 lung 98.1% | NCI-H226 lung 112% | NCI-H322M lung 90.1% | HOP-62 NSCLC 84.9% | NCI-H460 lung 107% | HOP-92 NSCLC 101% | NCI-H522 lung 85.7% | A549/ATCC NSCLC 97.6% | 786-0 renal 100% | COLO 205 colon 103%

C#Cc1cccc(Nc2ncnc3ccc(-c4cnc(Cl)c(NS(C)(=O)=O)c4)cc23)c1
active: NCI-H23 lung -5.52% | NCI-H226 lung 2.26% | NCI-H322M lung -42.3% | HOP-62 NSCLC 3.57% | NCI-H460 lung 6.42% | HOP-92 NSCLC -17.1% | NCI-H522 lung -22.8% | A549/ATCC NSCLC -28.5% | 786-0 renal -14.6% | COLO 205 colon -69.2%

CC/C(=C(/c1ccc(Cl)cc1)c1ccc(OCCCN(C)C)cc1)c1ccc(OC)cc1
active: NCI-H460 lung 5.32% | COLO 205 colon -65.3%
inactive: NCI-H23 lung 78.6% | NCI-H226 lung 104% | NCI-H322M lung 67.5% | HOP-62 NSCLC 99.1% | HOP-92 NSCLC 49.8% | NCI-H522 lung 87.3% | A549/ATCC NSCLC 49.8% | 786-0 renal 57.9%
